Hit rate of the full screen: of about 300,000 compounds, about 37,000 (12%) were called active. For the sample, actives were picked, then their nearest neighbours and some compounds at random. Values without a mark were called inactive. Cut-off read from the data, not from the text of the source: active = max response mostly above about 13% (no sharp cut-off); inactive = mostly below about 14%.

A short description of the experiment: Cycloheximide Counterscreen for Small Molecule Inhibitors of Shiga Toxin. Note: read at 38.3 µM for the half of the compounds with a filed dose; 0% is about no effect. Conditions: cell reporter, cycloheximide protein synthesis inhibition counterscreen; stronger effect = higher value.
With `Cc1ccc(Nc2nc(C)cc(C)c2C(N)=O)cc1`, the max response is -4.97%.

In the case of `Cc1ccc(S(=O)(=O)N(C)CC(=O)NCCc2c[nH]c3ccccc23)cc1`, the max response is 0.209%.

On to `c1ccc(-c2cn3cccnc3n2)cc1`, for which the max response is 15.7% (active).

With `CC1(C(=O)NCCc2c[nH]c3ccccc23)C=CC2(CCCCC2)N1C(=O)c1ccccc1` (stereo unspecified), the max response was 17.5%.

On to `COc1ccc(CCNC(=O)C2CCCN2C(=O)Nc2ccccc2)cc1OC` (stereo unspecified), for which the max response is -1.21%.

For `Cc1nc2ccc(C(=O)N3CCSCC3)cc2s1`, the max response is 11.3% (active).

Turning to `Cc1cc(N2CCOCC2)nc2ccc(NC(=S)N3CCN(Cc4ccccc4)CC3)cc12`, the max response was 3.98%.

Turning to `O=C1/C(=C/c2ccc3c(c2)OCO3)Oc2cc(OCC(=O)N3CC(O)C[C@H]3C(=O)O)ccc21` (stereo partly specified), the max response is 0.739%.

Take `O=C(c1cccs1)C1C(c2ccc(Br)cc2)NC(=S)NC1(O)C(F)(F)F` (stereo unspecified): the max response is 29.2% (active).

Take `CCOc1ccc(CCNC(=O)Nc2ccccc2)cc1OCC`: the max response was 6.01%.

Consider `COCCCn1c(Cc2csc(Nc3cccc(Cl)c3)n2)nnc1SCC(=O)OC1CCCCC1`, for which the max response is 1.16%.

Turning to `COc1ccc(CN(C)C(=S)Nc2ccc(Cl)cc2Cl)cc1`, the max response is -0.677%.

For the molecule `CC1(C)C2CCC1(C)C(OC(=O)c1ccc(O)cc1)C2` (stereo unspecified), the max response was -2.8%.

Take `O=C(c1cnn(-c2ccc(Cl)cc2)c1)c1ccccc1O`: the max response was 60.1% (active).

Take `CCCOc1ccc(Cn2ccnc2)cc1[N+](=O)[O-]`: the max response was 6.93%.

`COc1ccc(-c2[nH]ncc2CN(Cc2nccn2C)C(C)C)cc1F`: the max response is 0.417%.

Regarding `COc1ccc(-c2onc3ccc(C(C)=O)cc23)cc1`, the max response is 2.44%.

Turning to `Cc1cccc(C)c1Nc1nnc(SCC(=O)Nc2sccc2C#N)s1`, the max response was -1.09%.

Take `CC(=O)c1cccc(-n2nnnc2SCC(=O)NNC(=O)C2CCCCC2)c1`: the max response was 0.0917%.

With `CCc1ccc(-c2nnn(Cc3nn[nH]n3)n2)cc1`, the max response was -4.49%.

In the case of `Cc1ccc(NC(=O)C(=O)NCC2CCN(C(=O)c3cccc([N+](=O)[O-])c3)CC2)cc1`, the max response is 3.94%.

With `O=C(O)Cn1c(Cc2ccccc2)nc2ccccc21`, the max response was 1.69%.

Consider `CCOC(=O)c1c(NC(=S)NC)sc2c1CCCC2`, for which the max response is 20.2%.

For the molecule `O=Cc1cn(-c2ccccc2)nc1-c1ccccn1`, the max response is 3.16%.

For the molecule `O=C1CCC(C(=O)N2CCN(c3ccccc3Cl)CC2)CN1CC1CCCCC1` (stereo unspecified), the max response is 9.87%.

On to `CCOc1cc(N2CCOCC2)c(OCC)cc1NC(=O)c1ccc(C)s1`, for which the max response was -4.86%.
